Key:
Test in all cases: SPOT peptide array binding signal intensity (averaged, normalized) (arbitrary units (background-subtracted, floor 0; scale differs between SH3 domains)); higher = stronger binding of the SH3 domain to the peptide
[1] = target: ScBbc1
Protocol: (§1)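 GST-tagged SH3 domains from S. cerevisiae (Sc), A. gossypii (Ag), C. albicans (Ca) and S. pombe (Sp) were incubated at 10 ug/ml overnight at 4 C on cellulose SPOT membranes carrying 292 synthetic 15-mer peptides mined from the S. cerevisiae proteome (cysteines replaced by serines). Binding was detected with anti-GST antibody, HRP secondary and chemiluminescence, quantified with Genespotter, and reported as normalized spot intensities averaged over biological replicates.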

[2] = target: ScBem1-D1
Protocol: as §1

[3] = target: ScBzz1-D1
Protocol: as §1

[4] = target: ScBzz1-D2
Protocol: as §1

[5] = target: ScCyk3
Protocol: as §1

[6] = target: ScFus1
Protocol: as §1

[7] = target: ScHof1
Protocol: as §1

[8] = target: ScHse1
Protocol: as §1

[9] = target: ScLsb1
Protocol: as §1

[10] = target: ScLsb2
Protocol: as §1

[11] = target: ScLsb3
Protocol: as §1

[12] = target: ScLsb4
Protocol: as §1

[13] = target: ScMyo3
Protocol: as §1

[14] = target: ScMyo5
Protocol: as §1

[15] = target: ScNbp2
Protocol: as §1

[16] = target: ScPex13
Protocol: as §1

[17] = target: ScRvs167
Protocol: as §1

[18] = target: ScSho1
Protocol: as §1

[19] = target: ScSla1-D1-D2
Protocol: as §1

[20] = target: ScSla1-D3
Protocol: as §1

[21] = target: SpAbp1-D1
Protocol: as §1

[22] = target: SpBbc1
Protocol: as §1

[23] = target: SpBzz1-D1
Protocol: as §1

[24] = target: SpBzz1-D2
Protocol: as §1

[25] = target: SpCyk3
Protocol: as §1

[26] = target: SpHof1
Protocol: as §1

[27] = target: SpHof1-2
Protocol: as §1

[28] = target: SpHof1-3
Protocol: as §1

[29] = target: SpHse1
Protocol: as §1

[30] = target: SpLsb1
Protocol: as §1

[31] = target: SpLsb4
Protocol: as §1

[32] = target: SpMyo1
Protocol: as §1

[33] = target: SpNbp2
Protocol: as §1

[34] = target: SpPex13
Protocol: as §1

[35] = target: SpRvs167
Protocol: as §1

[36] = target: SpSla1-D1-D2
Protocol: as §1

[37] = target: SpSla1-D3
Protocol: as §1

RLSRLLLSLPPESFT
SPOT peptide array binding signal intensity [1]: 1.25
SPOT peptide array binding signal intensity [2]: 102
SPOT peptide array binding signal intensity [3]: 94
SPOT peptide array binding signal intensity [4]: 118
SPOT peptide array binding signal intensity [5]: 89
SPOT peptide array binding signal intensity [6]: 1180
SPOT peptide array binding signal intensity [7]: 1
SPOT peptide array binding signal intensity [8]: 1930
SPOT peptide array binding signal intensity [9]: 1.5
SPOT peptide array binding signal intensity [10]: 9
SPOT peptide array binding signal intensity [11]: 127
SPOT peptide array binding signal intensity [12]: 4.5
SPOT peptide array binding signal intensity [13]: ≤ 0
SPOT peptide array binding signal intensity [14]: 6
SPOT peptide array binding signal intensity [15]: 176
SPOT peptide array binding signal intensity [16]: 1.75
SPOT peptide array binding signal intensity [17]: 20.3
SPOT peptide array binding signal intensity [18]: 1770
SPOT peptide array binding signal intensity [19]: ≤ 0
SPOT peptide array binding signal intensity [20]: 5.75
SPOT peptide array binding signal intensity [21]: 198
SPOT peptide array binding signal intensity [22]: 0.5
SPOT peptide array binding signal intensity [23]: 315
SPOT peptide array binding signal intensity [24]: ≤ 0
SPOT peptide array binding signal intensity [25]: 10
SPOT peptide array binding signal intensity [26]: 252
SPOT peptide array binding signal intensity [27]: 24.2
SPOT peptide array binding signal intensity [28]: 441
SPOT peptide array binding signal intensity [29]: 1330
SPOT peptide array binding signal intensity [30]: 1.25
SPOT peptide array binding signal intensity [31]: 20
SPOT peptide array binding signal intensity [32]: 6.5
SPOT peptide array binding signal intensity [33]: 76
SPOT peptide array binding signal intensity [34]: 16
SPOT peptide array binding signal intensity [35]: 13.7
SPOT peptide array binding signal intensity [36]: ≤ 0
SPOT peptide array binding signal intensity [37]: 6

Source: the supplement of paper PMC4466140
